This is an account of results in PubChem BioAssay AID720506 (National Center for Advancing Translational Sciences (NCATS), 2013).

Among all 2,300 compounds or so, about 95 (4%) were called active. Not shown: some 17% with an inconclusive outcome. The sample as a whole holds a higher share of actives than the screen did. Unmarked numbers belong to inactive results. The call rests on the fitted dose curve; in most records, active means well fitted activation curve with a large enough effect; inconclusive means small, poorly fitted or top-dose-only effect; inactive means flat fitted curve, though single readings scatter.
Potency means the concentration at half of the fitted maximal effect.

Chain of D(3) dopamine receptor (Homo sapiens) (P35462 whole entry, looked up): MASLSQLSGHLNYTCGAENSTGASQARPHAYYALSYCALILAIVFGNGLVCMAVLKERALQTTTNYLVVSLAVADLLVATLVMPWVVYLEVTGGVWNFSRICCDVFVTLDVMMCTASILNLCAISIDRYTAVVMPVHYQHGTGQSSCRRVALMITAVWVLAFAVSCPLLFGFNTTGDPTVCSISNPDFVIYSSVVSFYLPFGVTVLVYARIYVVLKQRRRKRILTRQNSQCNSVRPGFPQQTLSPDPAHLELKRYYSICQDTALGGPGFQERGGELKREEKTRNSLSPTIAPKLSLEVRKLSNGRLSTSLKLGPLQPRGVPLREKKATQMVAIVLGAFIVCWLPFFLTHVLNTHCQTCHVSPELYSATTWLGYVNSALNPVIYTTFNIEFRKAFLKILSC

The target in this assay is D(3) dopamine receptor (Homo sapiens) (UniProt P35462). Put plainly: qHTS of D3 Dopamine Receptor Agonist: D3 Dopamine Receptor B-arrestin Agonist Confirmatory Assay. Further: nearly all actives have a fitted effect of over 70% in size.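 On activation: 100% = dopamine control response.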 Particulars: DiscoveRx D3 beta-arrestin cells, luminescence, 90 min; series mostly up to 76.9 µM; activation: at the top concentration. The text has this:
D3 DARs represent a very important target for the treatment of several neuropsychiatric disorders. Indeed, one of the most promising therapeutic applications for the D3 DAR is in the area of addiction and related disorders. […] These findings have been observed with a number of addictive substances including cocaine, amphetamine, nicotine, and alcohol. […] Increased D3 DAR activity can thus lead to neuroprotective and neurorestorative actions in the CNS. […] This assay is used to confirm the activity of the identified D3 dopamine receptor agonist. Activation is the desired outcome for this assay. NIH Molecular Libraries Probe Production Centers Network [MLPCN] NIH Chemical Genomics Center [NCGC] MLPCN Grant: NS064831 Assay Submitter (PI): David Sibley
Freshly passaged DiscoveRx D3 cells are plated in 1536 well white, solid bottom plates at a density of 1500 cells/well in 3microl of complete media. After an overnight incubation at 37 degrees C in 5% CO2, cells are loaded with 23nl of test compound from the compound library (as well as dopamine controls) using a 1536 pintool and incubated at 37 degrees C for 90 minutes. Two microliters of DiscoveRx reagent is then added to all cells, and they are incubated for an additional 30 - 60 minutes at room temperature. Following incubation, luminescence is measured on a ViewLux CCD-based luminometer reader using a 20 sec exposure time.
On to `Cc1c(C(=O)Nc2cccc(-c3nnc4n3CCCCC4)c2)oc2ccccc12`, for which the “activation” value is -0.331%.

Consider `COc1ccc(CC(NC(C)=O)C(=O)N2CCN(C(=O)Nc3cccc(Cl)c3)CC2)cc1OC` (stereo unspecified), for which the “activation” value is -10.7%.

Take `Cc1ccccc1N1CCN(CCCOc2ccc3c(C)cc(=O)oc3c2)CC1`: the “activation” value was 20%.

On to `COc1cc(OC)c(-n2cc(-c3ccc(Cl)cc3)[nH]c2=O)cc1Cl`, for which the “activation” value is -14%.

As to `CC(OC(=O)/C=C/c1ccccc1)C(=O)NC1CCCCC1C` (stereo unspecified), the “activation” value was -7.01%.

Take `CC(C)(C)C(=O)OCc1nc(-c2ccc(O)c(O)c2)cs1`: the Potency was 11.2 µM (active).

Regarding `O=C(COc1coc(CN2CCN(c3ccccc3)CC2)cc1=O)Nc1ccccc1F`, the “activation” value was 15.3%.

For `COC(c1ccccc1)c1nnc(CCC(=O)N2CCN(CCOc3ccccc3)CC2)o1` (stereo unspecified), the Potency was 2.82 µM (active).

Consider `CC(C)CCN1CCN(Cc2cn[nH]c2C2CCCCC2)CC1CCO` (stereo unspecified), for which the “activation” value is -8.42%.

For `O=C(OCc1nc2ccccc2[nH]1)C1CCCCC1`, the “activation” value is -2.95%.

On to `NS(=O)(=O)c1ccc(CCNS(=O)(=O)c2cccc3cccnc23)cc1`, for which the “activation” value is -7.06%.

On to `O=C(NC(=O)c1ccccc1)Nc1ccccc1O`, for which the “activation” value is -12.9%.

For the compound `O=C(CN1CCN(S(=O)(=O)c2cc(Cl)ccc2Cl)CC1)c1ccc(O)c(O)c1`, the Potency was 35.5 µM (active).

Turning to `CC(CCc1ccc(O)cc1)NCc1ccc(Cl)cc1Cl` (stereo unspecified), the Potency was 1.78 µM (active).

As for `CCC(CC)NC(=O)/C=C/c1cccc([N+](=O)[O-])c1`, the “activation” value was 0.387%.

Take `CC1(C)CC(=O)C=C(c2ccc3ncccc3c2)C1`: the “activation” value is -3.23%.

For the compound `Cc1cnc(C(=O)N2CCCC(N3CCN(c4ccccc4F)CC3)C2)cn1` (stereo unspecified), the “activation” value is 4.86%.

`COc1ccc([C@H]2CC(=O)C=C(c3ccc(CO)cc3)C2)cc1`: the “activation” value was -2.54%.

On to `CC(=O)C[C@@H](O)CC(=O)[C@H]1OC(=O)CCCCCCc2ccccc21`, for which the “activation” value was -0.58%.

In the case of `CCCN(CC(=O)Nc1ccccc1C)C(=O)c1ccc2[nH]c3c(c2c1)CC(C)CC3` (stereo unspecified), the “activation” value was -0.304%.

With `O=C1c2cccc3cccc(c23)N1CN1CCN(c2ccccn2)CC1`, the “activation” value was 16.7%.

Consider `Cc1cccc(C)c1NC(=O)CNC(=O)c1ccc2c(c1)OCCO2`, for which the “activation” value is -4.56%.

`CNCC(O)c1ccc(O)c(O)c1` (stereo unspecified): the “activation” value is -1.74%.

Take `CCC(=O)c1ccc(OCC(=O)Nc2ccc(N3CCCCC3)cc2)cc1`: the “activation” value is -2.57%.

In the case of `CCCN1CC=C2C(C#N)=C(N)C(C#N)(C#N)C(c3cc(OC)ccc3OC)C2C1` (stereo unspecified), the “activation” value is -11.6%.

Regarding `CN1CCN(S(=O)(=O)c2cccc(C(=O)Nc3sccc3C#N)c2)CC1`, the “activation” value is 6.9%.

With `Cc1c(CC(=O)N2CCN(C(=O)C3COc4ccccc4O3)CC2)c(=O)oc2c(O)c(O)ccc12` (stereo unspecified), the Potency is 28.2 µM (active).

Take `COc1cccc(NC(=O)C2CCCN(c3ncnc4c3nc3n4CCCCC3)C2)c1` (stereo unspecified): the “activation” value is -5.52%.

Turning to `C/C(=N\NC(=S)NC1CCCCC1)c1ccc(C)o1`, the “activation” value was -16.5%.

Consider `CC(C)c1ccc2c(c1)c(SC(C)(C)C)c(CC(C)(C)C(=O)O)n2Cc1ccc(Cl)cc1`, for which the “activation” value was 29%.

For the compound `O=C(CCN1CCN(c2ccccc2)CC1)NNC(=S)Nc1ccccc1`, the “activation” value is 1.55%.
